The target in experiment [1] is CCAAT/enhancer-binding protein beta (Homo sapiens) (UniProt P17676). The experiment in a line: ATG_C_EBP_CIS: Attagene CIS-FACTORIAL HepG2 Assay for human CCAAT/Enhancer Binding Protein (C/EBP) beta (AID 2282927). As to conditions: HepG2 Attagene cis-factorial transcription factor reporter; actives raise or lower the signal. Summed up:
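Following a 24 h incubation with test chemical, transfected HepG2 cells yielded RNA whose reporter transcripts were quantified by RT-PCR and fluorescent capillary electrophoresis, with DMSO serving as baseline for bidirectional fitting.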

The nature of experiment [2]: ATG_DR4_LXR_CIS: Attagene CIS-FACTORIAL HepG2 Assay for human Liver X Receptor (LXR), DR4 submotif (AID 2282929). The conditions noted are these: HepG2 Attagene DR4 cis-reporter, mRNA transcription; actives raise or lower the signal. Summed up:
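After transient transfection with multiplexed cis-promoter reporter units, HepG2 cells received test chemicals for 24 h. Reporter mRNA induction, detected by fluorescence after RT-PCR and capillary electrophoresis, was scored relative to DMSO.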

The nature of experiment [3]: ATG_AP_2_CIS: Attagene CIS-FACTORIAL HepG2 Assay for human Activator Protein 2 (AP-2) (AID 2282932). As to conditions: HepG2 AP-2 cis-reporter, Attagene transcription factor profiling; actives raise or lower the signal. Summed up:
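Bidirectional curve fitting against DMSO was applied to reporter mRNA signals from HepG2 cells 24 h after dosing. Cis-promoter reporter units, transiently transfected, were read by RT-PCR plus capillary electrophoresis.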

For experiment [4], the target named is Transcription factor E2F1 (Homo sapiens) (UniProt Q01094). Kind of experiment: ATG_E2F_CIS: Attagene CIS-FACTORIAL HepG2 Assay for human E2F Transcription Factor 1 (AID 2282935). The conditions noted are these: HepG2 Attagene cis-reporter, E2F reporter RNA transcripts; actives raise or lower the signal. The essentials: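 Multiplexed cis-reporter assay: HepG2, transient transfection, 24 h dosing, mRNA quantitation by labeled RT-PCR and CE.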

Experiment [5] is described as follows: ATG_E_Box_CIS: Attagene CIS-FACTORIAL HepG2 Assay for human Enhancer Box (E-box) (AID 2282936). As to conditions: HepG2 E-box cis-reporter transcription, actives raise or lower the signal. The essentials:
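Multiplexed CIS reporter system in transiently transfected HepG2 cells measures native transcription factor activity. Reporter RNA after 24 h exposure is profiled by RT-PCR-capillary electrophoresis.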

Experiment [6] is described as follows: ATG_M_19_CIS: Attagene CIS-FACTORIAL HepG2 Assay for M19 Transcription Factor (Internal Marker) (AID 2282939). As to conditions: HepG2 Attagene CIS-FACTORIAL M19 internal marker reporter; actives raise or lower the signal. The essentials: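 Signals come from fluorescence of labelled reporter-specific PCR fragments resolved by capillary electrophoresis, following 24 h treatment of HepG2 cells transfected with cis-promoter reporter units; activity was fitted in both directions relative to DMSO.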

A short description of experiment [7]: ATG_GLI_CIS: Attagene CIS-FACTORIAL HepG2 Assay for human Zinc Finger Protein GLI1 (AID 2282945). The conditions noted are these: HepG2, Attagene cis-factorial reporter mRNA, GLI element; actives raise or lower the signal. The essentials: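 HepG2 cells transiently transfected with cis-promoter multiplexed reporter units report endogenous transcription factor activity. After 24 h chemical exposure, reporter mRNA was quantified by RT-PCR, 6-FAM labelling, HpaI digestion and capillary electrophoresis, with bidirectional fitting against DMSO.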

Experiment [8] is described as follows: ATG_ISRE_CIS: Attagene CIS-FACTORIAL HepG2 Assay for human Interferon Regulatory Factor 1 (IRF1) binding to an Interferon-Stimulated Response Element (ISRE) (AID 2282948). As to conditions: HepG2 ISRE cis-reporter (Attagene), mRNA transcription readout; actives raise or lower the signal. Summed up: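 Transfected HepG2 (multiple reporter transcription units, cis elements) dosed 24 h. RNA → oligo(dT) RT → PCR → 6-FAM primer extension → HpaI → CE. DMSO = negative control/baseline.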

A short description of experiment [9]: ATG_M_32_CIS: Attagene CIS-FACTORIAL HepG2 Assay for M32 Transcription Factor (Internal Marker) (AID 2282949).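 Note: background control marker of the multiplexed CIS panel rather than a real target.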 The conditions noted are these: HepG2 Attagene cis-factorial M32 reporter, mRNA; actives raise or lower the signal. Summed up: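 Fluorescent capillary electrophoresis peaks of HpaI-digested, FAM-labelled RT-PCR reporter products give the signal. Source: transiently transfected human liver HepG2 cells, 24 h after chemical dosing; bidirectional fitting against DMSO.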

A short description of experiment [10]: ATG_PXRE_CIS: Attagene CIS-FACTORIAL HepG2 Assay for human Pregnane X Receptor Element (PXRE) (AID 2282957). As to conditions: HepG2 Attagene CIS-FACTORIAL PXRE reporter, mRNA; actives raise or lower the signal. The essentials: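 Cis-element reporter mRNA in human hepatoma HepG2 cells is measured 24 h post-dosing by RT-PCR, primer-extension labeling and capillary electrophoresis; gain or loss of signal is fitted relative to DMSO.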

Experiment [11] in a line: ATG_Sox_CIS: Attagene CIS-FACTORIAL HepG2 Assay for human SRY-box transcription factor (SOX) (AID 2282960). As to conditions: HepG2 Attagene cis-factorial SOX reporter, mRNA; actives raise or lower the signal. Summed up:
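Using transiently transfected HepG2 cells, reporter transcription driven by cis elements was assessed 24 h after dosing. Signal was fluorescence of capillary-separated RT-PCR products, with DMSO defining baseline activity.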

Experiment [12] deals with Transcription factor Sp1 (Homo sapiens) (UniProt P08047). Kind of experiment: ATG_Sp1_CIS: Attagene CIS-FACTORIAL HepG2 Assay for human Specificity Protein 1 (Sp1) (AID 2282961). As to conditions: HepG2 Sp1 cis-reporter transcription, actives raise or lower the signal. Summed up:
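After transient transfection of HepG2 cells with cis-promoter reporter units and 24 h chemical treatment, reporter transcripts were quantified by RT-PCR and capillary electrophoresis fluorescence. Gain- and loss-of-signal fitted against DMSO.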

In experiment [13] the target is Signal transducer and activator of transcription 3 (Homo sapiens) (UniProt P40763). Kind of experiment: ATG_STAT3_CIS: Attagene CIS-FACTORIAL HepG2 Assay for human Signal Transducer and Activator of Transcription 3 (STAT3) (AID 2282963). The conditions noted are these: HepG2, Attagene cis-factorial STAT3 reporter transcription; actives raise or lower the signal. Summed up: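 Transcript-level reporter assay. HepG2 transient MRTU transfection, 24 h exposure, fluorescence detection after RT-PCR and CE; DMSO baseline.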

Experiment [14] can be described thus: ATG_TA_CIS: Attagene CIS-FACTORIAL HepG2 Assay for human TA Basal Promoter (AID 2282964). The conditions noted are these: HepG2 Attagene CIS-factorial TA basal promoter reporter; actives raise or lower the signal. Summed up:
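Fluorescence from labelled RT-PCR reporter fragments, separated by capillary electrophoresis, gives the signal. Cells: HepG2 transiently carrying multiple reporter units, 24 h chemical dosing. Gain or loss relative to DMSO.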

A short description of experiment [15]: ATG_TCF_b_cat_CIS: Attagene CIS-FACTORIAL HepG2 Assay for human T-Cell-Factor with beta-catenin (TCF/b-cat) (AID 2282965). The conditions noted are these: HepG2 TCF/beta-catenin cis-reporter transcription, actives raise or lower the signal. Summed up:
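Using capillary electrophoresis as the read-out, labelled reporter cDNA fragments from transiently transfected HepG2 were sized and quantified. Exposure lasted 24 hours; activity in either direction was referenced to DMSO.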

Experiment [16] in a line: ATG_TAL_CIS: Attagene CIS-FACTORIAL HepG2 Assay for human TAL Basal Promoter (AID 2282966).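 Note: background control endpoint measuring basal TAL promoter reporter mRNA not a specific factor.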 The conditions noted are these: HepG2 Attagene cis-factorial TAL promoter reporter; actives raise or lower the signal. Summed up: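 In this cell-based multiplex, HepG2 liver cells bearing cis-promoter reporter constructs are dosed for 24 hours. Total RNA is reverse-transcribed and amplified, labelled fragments are sized by capillary electrophoresis, and signal changes are fitted bidirectionally versus DMSO.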

The target in experiment [17] is X-box-binding protein 1 (Homo sapiens) (UniProt P17861). Kind of experiment: ATG_Xbp1_CIS: Attagene CIS-FACTORIAL HepG2 Assay for human X-box Binding Protein 1 (XBP1) (AID 2282972). As to conditions: HepG2 XBP1 cis-element reporter, Attagene multiplex; actives raise or lower the signal. Summed up:
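HepG2, transient MRTU transfection (cis-promoter driven), 24 h compound exposure. Total RNA → oligo(dT) RT → PCR → 6-FAM labeling → HpaI cut → CE. Bidirectional fit vs DMSO.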

For experiment [18], the target named is Transcriptional activator Myb (Homo sapiens) (UniProt P10242). Kind of experiment: ATG_Myb_CIS: Attagene CIS-FACTORIAL HepG2 Assay for human Myeloblastosis (Myb) Proto-Oncogene Transcription Factor (AID 2282986). As to conditions: HepG2 Attagene CIS-FACTORIAL Myb reporter transcription; actives raise or lower the signal. The essentials:
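Multiplexed cis-reporter system in HepG2: transient transfection, 24 h treatment, mRNA readout by RT-PCR and capillary electrophoresis. Both increases and decreases are scored versus DMSO negative control.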

Experiment [19] concerns the target Myc proto-oncogene protein (Homo sapiens) (UniProt P01106). Kind of experiment: ATG_Myc_CIS: Attagene CIS-FACTORIAL HepG2 Assay for human Myelocytomatosis (Myc) Proto-Oncogene Transcription Factor (AID 2282990). As to conditions: HepG2, Attagene cis-reporter transcription factor activity; actives raise or lower the signal. Summed up: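 Multiplexed cis-reporter transcription in HepG2 cells after 24 h chemical treatment. Reporter mRNA measured by RT-PCR and capillary electrophoresis fluorescence; activity fitted bidirectionally against DMSO control.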

Experiment [20] in a line: ATG_Oct_MLP_CIS: Attagene CIS-FACTORIAL HepG2 Assay for human Octamer-Binding Transcription Factor (Oct) (AID 2282993). As to conditions: HepG2 Attagene cis-factorial Oct reporter, mRNA; actives raise or lower the signal. Summed up:
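HepG2, transient MRTU transfection, cis promoter elements; 24 h dosing; RT-PCR/CE fluorescence read-out of reporter mRNA; fit both directions vs DMSO.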

The record followed here is PubChem BioAssay (EPA / NIEHS).

Calls of active or inactive are those of the source. Rule for the calls: active = hit-call score of the fitted dose curve at least 0.9, where 1 is the maximum; inactive = score below 0.9.

By AC50 is commonly meant the concentration at which the activity in the assay is half-maximal.

Chain of Myc proto-oncogene protein (Homo sapiens) (P01106 whole entry, looked up): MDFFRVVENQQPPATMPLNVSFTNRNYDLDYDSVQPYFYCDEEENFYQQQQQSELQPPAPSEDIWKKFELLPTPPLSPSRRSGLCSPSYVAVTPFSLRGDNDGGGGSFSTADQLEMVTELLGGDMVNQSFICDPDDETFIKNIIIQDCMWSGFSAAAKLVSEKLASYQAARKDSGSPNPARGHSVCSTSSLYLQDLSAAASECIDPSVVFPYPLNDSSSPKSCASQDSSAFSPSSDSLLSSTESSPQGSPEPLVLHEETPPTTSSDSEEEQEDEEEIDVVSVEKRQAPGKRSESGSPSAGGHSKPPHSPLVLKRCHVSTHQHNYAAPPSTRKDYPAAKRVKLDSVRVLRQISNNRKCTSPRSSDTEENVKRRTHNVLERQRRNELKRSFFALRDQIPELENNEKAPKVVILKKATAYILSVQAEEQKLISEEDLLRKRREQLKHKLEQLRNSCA
Chain of Transcriptional activator Myb (Homo sapiens) (P10242 whole entry, looked up): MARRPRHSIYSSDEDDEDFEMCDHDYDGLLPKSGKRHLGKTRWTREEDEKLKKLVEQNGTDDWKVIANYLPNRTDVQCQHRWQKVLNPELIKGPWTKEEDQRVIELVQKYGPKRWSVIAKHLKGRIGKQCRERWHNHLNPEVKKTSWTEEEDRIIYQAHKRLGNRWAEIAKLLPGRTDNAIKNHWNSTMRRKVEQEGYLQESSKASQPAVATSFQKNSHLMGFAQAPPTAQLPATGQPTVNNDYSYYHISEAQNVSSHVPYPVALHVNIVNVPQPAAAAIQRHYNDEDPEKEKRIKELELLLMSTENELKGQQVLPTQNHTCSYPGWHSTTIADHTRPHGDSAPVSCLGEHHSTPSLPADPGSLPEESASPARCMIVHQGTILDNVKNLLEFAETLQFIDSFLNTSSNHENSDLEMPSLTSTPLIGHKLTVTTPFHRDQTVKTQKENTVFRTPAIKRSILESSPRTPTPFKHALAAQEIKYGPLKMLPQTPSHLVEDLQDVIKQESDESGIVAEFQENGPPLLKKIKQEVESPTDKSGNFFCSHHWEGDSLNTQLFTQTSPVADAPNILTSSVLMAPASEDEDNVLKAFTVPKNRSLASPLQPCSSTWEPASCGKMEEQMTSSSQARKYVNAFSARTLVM
Chain of CCAAT/enhancer-binding protein beta (Homo sapiens) (P17676 whole entry, looked up): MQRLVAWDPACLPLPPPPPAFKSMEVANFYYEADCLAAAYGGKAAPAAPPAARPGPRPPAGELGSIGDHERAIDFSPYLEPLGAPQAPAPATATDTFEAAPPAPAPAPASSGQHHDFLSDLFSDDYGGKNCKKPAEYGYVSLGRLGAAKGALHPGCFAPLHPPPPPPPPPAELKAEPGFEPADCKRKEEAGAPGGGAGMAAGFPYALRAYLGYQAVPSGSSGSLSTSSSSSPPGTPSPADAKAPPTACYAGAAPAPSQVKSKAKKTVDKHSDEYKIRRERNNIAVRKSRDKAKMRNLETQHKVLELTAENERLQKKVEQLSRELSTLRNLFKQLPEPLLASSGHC
Chain of Transcription factor Sp1 (Homo sapiens) (P08047 whole entry, looked up): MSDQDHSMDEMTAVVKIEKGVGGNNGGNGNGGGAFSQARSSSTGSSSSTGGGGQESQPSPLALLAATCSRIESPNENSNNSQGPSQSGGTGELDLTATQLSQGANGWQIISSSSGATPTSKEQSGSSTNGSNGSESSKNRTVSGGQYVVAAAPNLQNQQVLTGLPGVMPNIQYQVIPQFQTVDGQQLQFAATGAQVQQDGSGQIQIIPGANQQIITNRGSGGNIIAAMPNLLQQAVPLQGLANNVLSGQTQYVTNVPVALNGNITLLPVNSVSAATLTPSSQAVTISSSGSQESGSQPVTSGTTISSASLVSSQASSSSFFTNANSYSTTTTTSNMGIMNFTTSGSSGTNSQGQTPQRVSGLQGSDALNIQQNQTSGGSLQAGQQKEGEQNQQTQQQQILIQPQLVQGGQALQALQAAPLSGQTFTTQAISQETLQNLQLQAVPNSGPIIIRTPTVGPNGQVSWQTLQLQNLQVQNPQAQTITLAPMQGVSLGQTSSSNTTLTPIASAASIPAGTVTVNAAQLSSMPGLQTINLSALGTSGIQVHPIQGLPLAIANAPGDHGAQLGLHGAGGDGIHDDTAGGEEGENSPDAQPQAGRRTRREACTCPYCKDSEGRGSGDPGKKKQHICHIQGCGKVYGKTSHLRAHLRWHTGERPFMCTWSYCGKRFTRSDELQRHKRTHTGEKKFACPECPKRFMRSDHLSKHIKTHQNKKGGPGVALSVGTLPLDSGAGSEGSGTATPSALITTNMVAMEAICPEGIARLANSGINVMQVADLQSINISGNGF
Chain of X-box-binding protein 1 (Homo sapiens) (P17861 whole entry, looked up): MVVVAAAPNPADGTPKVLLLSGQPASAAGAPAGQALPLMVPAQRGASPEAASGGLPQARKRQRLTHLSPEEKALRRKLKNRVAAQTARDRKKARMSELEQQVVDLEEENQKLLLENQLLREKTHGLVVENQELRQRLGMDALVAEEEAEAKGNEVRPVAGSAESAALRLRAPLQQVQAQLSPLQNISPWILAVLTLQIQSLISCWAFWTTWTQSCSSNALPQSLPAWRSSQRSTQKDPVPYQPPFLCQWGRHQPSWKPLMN
Chain of Signal transducer and activator of transcription 3 (Homo sapiens) (P40763 whole entry, looked up): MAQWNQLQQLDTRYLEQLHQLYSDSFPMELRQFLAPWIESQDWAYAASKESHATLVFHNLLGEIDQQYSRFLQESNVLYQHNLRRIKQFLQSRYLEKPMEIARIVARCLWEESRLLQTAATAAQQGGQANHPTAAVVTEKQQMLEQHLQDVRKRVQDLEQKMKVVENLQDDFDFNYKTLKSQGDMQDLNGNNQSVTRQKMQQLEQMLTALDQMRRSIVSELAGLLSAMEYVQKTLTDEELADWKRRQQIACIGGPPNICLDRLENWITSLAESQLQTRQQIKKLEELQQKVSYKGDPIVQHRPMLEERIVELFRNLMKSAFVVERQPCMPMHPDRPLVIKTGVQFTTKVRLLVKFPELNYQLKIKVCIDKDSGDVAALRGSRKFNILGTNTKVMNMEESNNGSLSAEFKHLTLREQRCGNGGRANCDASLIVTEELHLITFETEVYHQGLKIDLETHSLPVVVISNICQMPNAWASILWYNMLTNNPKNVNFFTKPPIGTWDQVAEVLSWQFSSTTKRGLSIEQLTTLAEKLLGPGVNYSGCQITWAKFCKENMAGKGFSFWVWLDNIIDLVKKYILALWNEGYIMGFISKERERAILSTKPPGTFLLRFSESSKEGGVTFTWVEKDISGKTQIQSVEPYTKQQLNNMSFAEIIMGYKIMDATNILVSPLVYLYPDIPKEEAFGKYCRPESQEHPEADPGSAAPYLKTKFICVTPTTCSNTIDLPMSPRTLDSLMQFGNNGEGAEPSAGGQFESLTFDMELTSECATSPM
Chain of Transcription factor E2F1 (Homo sapiens) (Q01094 whole entry, looked up): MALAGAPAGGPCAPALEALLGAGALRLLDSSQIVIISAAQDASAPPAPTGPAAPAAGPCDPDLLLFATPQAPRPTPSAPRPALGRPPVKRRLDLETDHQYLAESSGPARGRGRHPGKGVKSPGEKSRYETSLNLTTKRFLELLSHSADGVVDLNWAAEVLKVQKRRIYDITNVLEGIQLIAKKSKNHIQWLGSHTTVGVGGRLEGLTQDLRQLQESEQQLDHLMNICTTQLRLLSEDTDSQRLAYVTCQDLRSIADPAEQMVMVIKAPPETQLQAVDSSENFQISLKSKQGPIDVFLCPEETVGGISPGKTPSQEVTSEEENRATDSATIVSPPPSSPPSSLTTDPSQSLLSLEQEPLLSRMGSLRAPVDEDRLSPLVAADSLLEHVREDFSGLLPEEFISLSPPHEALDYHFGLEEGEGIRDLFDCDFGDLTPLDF

As for `C=CC(=O)OC`, the outcome in [1], in experiment [2], in experiment [3], in experiment [4], in experiment [5] and in [6] was inactive. Moreover, the result in experiment [7], in [8], in experiment [9], in experiment [10], in experiment [11] and in [12] was inactive. The compound was classed as inactive in experiment [13], in experiment [14], in experiment [15], in experiment [16], in experiment [17] and in experiment [18]. The compound was classed as inactive in experiment [19] and in [20].

Take `COC(=O)c1ccccc1S(=O)(=O)NC(=O)Nc1nc(C)cc(C)n1`: the result in experiment [1], in experiment [2], in experiment [3], in experiment [4], in [5] and in [6] was inactive. The result in [7], in experiment [8], in experiment [9], in [10], in [11] and in experiment [12] was inactive. Besides, the call in experiment [13], in experiment [14], in [15], in [16], in experiment [17] and in [18] was inactive. The call in experiment [19] and in experiment [20] was inactive.

Turning to `C=CCO`, the outcome in [1], in [2], in [3], in experiment [4], in [5] and in experiment [6] was inactive. Moreover, the result in [7], in experiment [8], in experiment [9], in [10], in experiment [11] and in experiment [12] was inactive. Further, the compound was called inactive in experiment [13], in [14], in experiment [15], in experiment [16], in experiment [17] and in experiment [18]. Moreover, the compound was called inactive in experiment [19] and in experiment [20].

As for `O=C(O)CCCc1ccc(N(CCCl)CCCl)cc1`, the result in [1], in [3], in [4], in experiment [5], in [6] and in experiment [7] was inactive. Further, the compound was classed as inactive in experiment [8], in [9], in experiment [10], in experiment [11], in experiment [12] and in experiment [13]. Further, the call in experiment [14], in experiment [16], in [17], in experiment [18], in experiment [19] and in experiment [20] was inactive. Besides, the AC50 in experiment [2] was 112 µM (active); in experiment [15], 143 µM (active).

`CNC(=N[N+](=O)[O-])NCC1CCOC1` (stereo not given): the result in [1], in experiment [2], in experiment [3], in experiment [4], in experiment [5] and in [6] was inactive. Besides, the call in experiment [7], in [8], in experiment [9], in experiment [10], in [11] and in [12] was inactive. Further, the outcome in experiment [13], in experiment [14], in [15], in experiment [16], in experiment [17] and in experiment [18] was inactive. Besides, the compound was classed as inactive in [19] and in experiment [20].

On to `CC(C)(O)C#N`, for which the outcome in experiment [1], in [2], in [3], in experiment [4], in experiment [5] and in experiment [6] was inactive. Moreover, the result in experiment [7], in experiment [8], in [9], in experiment [11], in [12] and in [13] was inactive. Also, the outcome in [14], in [15], in [16], in [17], in experiment [18] and in experiment [19] was inactive. The compound was classed as inactive in experiment [20]. In experiment [10], the AC50 is 27.4 µM (active).
